Compound activity: PubChem BioAssay, National Center for Advancing Translational Sciences (NCATS)
HT1080-NT tox: kills 2HG-producing HT-1080-NT fibrosarcoma cells | HT-1080-NT fibrosarcoma viability, CellTiter-Glo ATP luminescence, 48 h | Potency, µM (highest dose often 46.1 µM), usual class: cytotoxic | hit rate 1.6% among 360,000 | AID 686970;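 further: NT is the 2HG producing partner of a matched IDH1 knockdown line; nearly all actives have a fitted effect of over 55% in size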
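Compounds were tested in concentration-response format on HT-1080-NT cells for 48 hours at 37 degrees C. Cell viability came from CellTiter-Glo luminescence; curves were classified by r2, response magnitude and activity.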
HT1080 IDH1KD tx: HT-1080 IDH1 knockdown cell toxicity (counter line). hit rate 2% among 360,000. Potency, µM (series often up to 46.1 µM), actives largely listed as cytotoxic. HT-1080 IDH1 knockdown viability, ATP luminescence, 48 h
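Luminescent ATP read-out (CellTiter-Glo, 10 min at room temperature) after 48 h compound exposure at 37 °C gave viability of IDH1-knockdown HT-1080 cells. Activity was normalised to DMSO and cell-free wells, then fitted as concentration-response curves.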
TDP1 cell CPT: DT40-hTDP1 cell growth loss with CPT. chicken DT40 Tdp1-/-;hTDP1 cells + 20 nM CPT, ATP luminescence, 48 h. Potency, µM (doses to about 46.2 µM), most hits filed as inhibitors. hit rate 12% among 420,000; further: nearly all actives have a fitted effect of over 55% in size
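Chicken DT40 Tdp1-/- cells complemented with human TDP1, 400 cells/well, exposed to compounds plus 20 nM camptothecin for at least 48 h at 37 C; viability read as ATP content by CellTiter-Glo luminescence.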
KB-3-1 cytotox: kills parental KB-3-1 adenocarcinoma cells. Potency, µM (titrated, usually from 46.1 µM), most hits filed as cytotoxic. KB-3-1 viability, CellTiter-Glo ATP luminescence, 72 h. hit rate 1.4% among 400,000; further: nearly all actives have a fitted effect of over 60% in size
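Cytotoxicity in the drug-sensitive parental line KB-3-1 was scored as loss of CellTiter-Glo luminescence following 72 h incubation with compound. Values come from curve fitting of normalized concentration-response data.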
KB-V1 cytotox: kills drug-selected multidrug resistant KB-V1 cells; KB-V1 MDR cells viability, CellTiter-Glo, 72 h; Potency, µM (titrated, usually from 46.1 µM), usual class: cytotoxic; hit rate 3.4% among 400,000; AID 1347076; further: nearly all actives have a fitted effect of over 60% in size
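In this primary screen, KB-V1 cells overexpressing P-gp are incubated with library compounds (lowest to highest concentration) for 72 h at 37 degrees C before a luminescent ATP viability read.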
DT40 TDP1 no CPT: qHTS for Inhibitors of human tyrosyl-DNA phosphodiesterase 1 (TDP1): qHTS in cells in absence of CPT | DT40 Tdp1-/- hTDP1 cells, no CPT, ATP luminescence, 48 h | hit rate 15% among 420,000 | AID 686978, 2013 | Potency, µM (doses to about 46.2 µM), actives largely listed as inhibitors; further: nearly all actives have a fitted effect of over 55% in size
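Cells were dispensed at 400 per well, compounds added by pin tool, plates incubated ≥48 hr at 37 °C, then CellTiter-Glo added for 30 min at room temperature before luminescence reading. Line: DT40 Tdp1-/- complemented with hTDP1; camptothecin omitted.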
Numbers stand for hits; n = inactive; u = inconclusive; x = no result shown; ! = a repeat was not active; [ ] = dose if it differs, or a comment. The list is not random: actives were taken first. Their share in the collection is about 19%. The call rests on the fitted dose curve; in most records, active means well fitted curve in the direction sought with a large enough effect; inconclusive means small, poorly fitted or top-dose-only effect, or another doubt; inactive means no such curve, though single readings can be large; an effect the other way counts as inactive or inconclusive.

SMILES	HT1080-NT tox	HT1080 IDH1KD tx	TDP1 cell CPT	KB-3-1 cytotox	KB-V1 cytotox	DT40 TDP1 no CPT
CC(NC=O)c1nc2ccccc2n1CCc1ccccc1 (stereo unspecified)	n	n	u	n	n	u
CCn1c(=NC(=O)CSC(C)=O)sc2ccccc21	n	n	20.6µM	n	n	u
CC1CC1C(=O)OCC(=O)NC(=O)NCc1ccco1 (stereo unspecified)	n	n	n	n	n	n
CC(C)(C)CN1CCNC(=O)C1CC(=O)NCCN1CCCc2ccccc21 (stereo unspecified)	n	n	n	n	n	n
CCOC(=O)N/N=C\c1ccc([N+](=O)[O-])s1	n	u	16.4µM	u	n	23.1µM
COc1ccc(-n2cnc3cc(C(=O)NCC4CCCO4)ccc32)cc1 (stereo unspecified)	n	n	n	u	n	n
O=C(c1ccc2ccccc2c1)N1CCc2ccccc21	n	n	n	n	n	n
C=CCn1cc(CN2CCC(C(=O)Nc3cccc(-c4cccc(Cl)c4)c3)CC2)c(C)n1	u	u	16µM	n	n	16µM
O=C1[C@@H]2C(Cc3ccc(O)cc3)NC3(C(=O)Nc4ccc(F)cc43)[C@@H]2C(=O)N1c1ccccc1 (stereo partly specified)	n	n	n	n	n	n
Oc1ccccc1C1CC(c2cccs2)=NC(c2ccc(Cl)cc2)N1 (stereo unspecified)	u	u	21µM	u	n	4.1µM
COc1ccc(-c2nc3n(c(=O)c2C#N)CCS3)cc1	n	n	n	n	n	n
CCNC(=O)NCc1cccc(Cl)c1	x	x	n	x	x	n
Cc1cccc(C(=O)NNC(=O)c2csc(N3CCOCC3)n2)c1C	n	n	n	n	u	n
CSc1ccc(CN2CCC(C)(Oc3ccc4ccccc4c3)C2)cc1 (stereo unspecified)	n	n	u	n	u	u
COc1ccc(CN2C(=O)C(O)(CC(=O)c3ccc4c(c3)OCO4)c3ccccc32)cc1OC (stereo unspecified)	n	n	6.3µM	n	n	6.3µM
Cc1cc(C)c(C)c(S(=O)(=O)N2CCN(c3ncnc4ccccc34)CC2)c1C	u	23µM	10µM	18µM	u	8.2µM
Cc1csc2nc(COC(=O)CNC(=O)c3ccccc3)cc(=O)n12	x	x	n	n	n	n
O=c1cc(-c2ccccc2Cl)oc2ccc([N+](=O)[O-])c(O)c12	n	n	u	n	n	u
COC(=O)c1sc2nc(C)nc(SCC(=O)Nc3sccc3C(N)=O)c2c1C	n	n	18.4µM	n	n	16.4µM
O=C(C1CN(C(=O)c2cc3cc(Cl)ccc3o2)c2ccccc2O1)N1CCCCC1 (stereo unspecified)	n	n	u	u	21µM	u
COc1ccccc1NC(=O)c1oc2ccc(C)cc2c1C	n	n[9.24 µM]	u	n	n	u
CC(Oc1ccc2oc3ccccc3c2c1)C(=O)NC12CC3CC(CC(C3)C1)C2 (stereo unspecified)	n	n	16.4µM	n	n	29.1µM
O=C(CCS(=O)(=O)c1ccccc1)Nc1nc(-c2ccc(F)cc2)cs1	u	21µM	u	n	n	u
CC(=O)c1ccc(N2CCN(c3ncnc4onc(C)c34)CC2)cc1	x	x	4.1µM	21µM	u	5.8µM
O=C(NCC(c1cccs1)N1CCOCC1)c1cn(-c2ccccc2)nc1-c1ccc(Cl)cc1 (stereo unspecified)	n	n	u	u	7.3µM	u
SMILES	HT1080-NT tox	HT1080 IDH1KD tx	TDP1 cell CPT	KB-3-1 cytotox	KB-V1 cytotox	DT40 TDP1 no CPT
CCc1ccccc1NC(=O)c1ccc(CN2C(=O)CCn3nc(C)cc32)cc1	x	x	n	n	n	n
COc1ccc(CCC(=O)NCCS(=O)(=O)N2CCN(c3ccc(F)cc3)CC2)cc1	n	n	n	n	n	u
CCOC(=O)C1=C(c2ccccc2)N=c2s/c(=C\c3cccc(O)c3)c(=O)n2C1c1cccs1 (stereo unspecified)	u	u	u	n	n	26µM
CCOC(=O)c1c(C)[nH]c(C)c1S(=O)(=O)N1CCC(C(=O)NCc2ccccc2Cl)CC1	x	x	n	n	n	n
COc1cc(N=Nc2ccc(C(=O)N(C)C)cc2)c(C)cc1N	n	n	u	n	n	u
COc1ccc(C(=O)NCC(=O)OCc2cc(=O)n3nc(C4CCCCC4)sc3n2)cc1	x	x	n	n	n	n
CCOc1ccc(S(=O)(=O)Nc2ccc(C(=O)NN)cc2)cc1	n	n	u	n	n	n
CSc1ccccc1NC(=O)C1(C)CCN1C(=O)Cc1ccc(Cl)cc1Cl (stereo unspecified)	n	n	u	n	n	u
O=C(Nc1ccc(Cl)cc1F)c1cc(S(=O)(=O)NC2CCCCCC2)ccc1F	x	x	20.6µM	n	n	u
COc1ccc(NC2=Nc3cccc4cccc2c34)cc1	n	n	u	n	u	25.9µM
CC(=O)/C(=N/Nc1ccccc1C)N1CCOCC1	n	u	8.2µM	n	n	21µM
O=C(N/N=C/c1ccccc1F)NC1CCCCC1	n	n	n	n	n	n
O=C(N[C@H]1CCC(=O)N([C@H](CSc2ccccc2)Cc2ccccc2)CC1)OCc1ccccc1	n	n	u	u	18µM!	20µM
Cc1oc2ccc(O)cc2c1C(=O)c1ccc([N+](=O)[O-])cc1	n	n	21µM	n	u	13µM
COc1ccc(OC)c(-c2nnc(SCC(=O)N3CCCc4ccccc43)o2)c1	n	n	u	n	n	u
c1ccc(Oc2cccc(OCCCCN3CCCC3)c2)cc1	n	n	u	n	n	18µM
O=C(CCC(=O)N1CC2CCCN2c2ccccc21)NCc1ccccc1 (stereo unspecified)	x	x	u	n	n	u
S=C(Nc1ccc(Oc2ccccc2)cc1)NC1CCCCC1	u	u	26µM	u	u	u
COc1ccc(CNC(=O)c2cn(Cc3ccc(S(=O)(=O)N(C)C)cc3)c(=O)s2)cc1	n	u	u	u	23µM	u
CCOc1ccc(NC(=S)Nc2cc(OC)c(Cl)cc2OC)cc1	n	n	15µM	n	16µM	u
Cc1cc(C(=O)Nc2ccc(N3CCCC3)c(Cl)c2)ccc1[N+](=O)[O-]	n	n	u	n	n	18.4µM
O=C(Cn1ccc(NC(=O)OCc2ccccc2)nc1=O)NCCN1CCOCC1	n	n	n	n	n	n
C=CCNCCCOc1ccc(Cl)cc1Br	n	n	u	n	n	u
CN1C2CCC1/C(=C\c1ccc(F)cc1)C(=O)/C2=C/c1ccc(F)cc1	n	n	21µM	u	23µM	16µM
